Laboratory results: PubChem BioAssay AID449768 (Vanderbilt High Throughput Screening Facility, 2010)
Out of some 110,000 compounds screened, about 1,400 (1.3%) were called active. Many of the other results were omitted from the sample, so actives are more common in it than they were. A number with no mark means an inactive call.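 The calls were made as follows: active = Z score or B-score, a plate-position-corrected score, falls beyond the plate's 99.7% confidence bounds, in either direction; inactive = both scores lie inside the 99.7% bounds.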

Biological target: Sodium-dependent dopamine transporter (Homo sapiens) (UniProt Q01959)
Assay: changed hDAT dopamine uptake under cocaine IC80, either direction, primary screen, cocaine antagonist project, cell-based, LLC-PK1 hDAT, [14C]-dopamine uptake, MLSMR (AID 449768);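 also: scored against the spread of the other compound wells on the same plate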
Details: LLC-PK1 hDAT cells, [14C]-dopamine uptake with cocaine IC80; at 10 µM; actives deviate in either direction

Sequence of Sodium-dependent dopamine transporter (Homo sapiens) (Q01959 whole entry, looked up): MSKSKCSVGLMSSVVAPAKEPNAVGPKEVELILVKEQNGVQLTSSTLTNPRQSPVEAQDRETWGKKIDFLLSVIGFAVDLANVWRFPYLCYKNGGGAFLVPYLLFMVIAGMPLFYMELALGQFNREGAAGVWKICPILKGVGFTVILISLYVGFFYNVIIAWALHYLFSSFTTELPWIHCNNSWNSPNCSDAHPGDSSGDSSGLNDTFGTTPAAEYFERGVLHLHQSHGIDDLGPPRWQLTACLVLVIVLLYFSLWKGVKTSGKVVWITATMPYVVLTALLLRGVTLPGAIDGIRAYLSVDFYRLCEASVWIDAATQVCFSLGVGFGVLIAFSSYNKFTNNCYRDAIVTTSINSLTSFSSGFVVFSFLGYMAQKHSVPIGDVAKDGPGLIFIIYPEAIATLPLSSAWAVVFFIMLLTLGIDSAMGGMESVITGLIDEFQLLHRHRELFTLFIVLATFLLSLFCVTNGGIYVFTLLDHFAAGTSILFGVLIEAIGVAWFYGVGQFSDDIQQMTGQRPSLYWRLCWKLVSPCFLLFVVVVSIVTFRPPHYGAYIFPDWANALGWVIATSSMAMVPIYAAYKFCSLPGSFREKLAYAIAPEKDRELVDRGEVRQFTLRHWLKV

| Compound | B-score |
| --- | --- |
| COc1ccc(OCCCC(=O)Nc2nnc(C3CCCO3)s2)cc1 (stereo not drawn) | -0.0765 |
| COc1cc2[nH]c(=O)n(CCC(=O)NC3CCN(Cc4ccccc4)CC3)c(=O)c2cc1OC | 3.31 (active) |
| COCOc1cc(O)c(C(=O)/C=C/c2ccc(OCOC)c(OCOC)c2)c(OCOC)c1 | -0.154 |
| O=C(NCc1ccccc1)c1onc(CSc2ccncc2)c1C(=O)NCc1ccccc1 | -1.52 |
| COC(=O)C1(S(=O)(=O)C2(C(=O)OC)CCCC2)CCCC1 | -2.03 (active) |
| C#CCCOC(=O)N1C2=NC(C(=O)OC)=C(C(=O)OC)[C@@H]3N(C)c4ccc(OC)cc4[C@]23C[C@H]1C(=O)OC | -0.658 |
| COC(=O)CCCC1=CC2=CC(=O)C(C)(OC(=O)c3cccs3)C(=O)C2=CN1CC1CC1 (stereo not drawn) | -0.726 |
| O=C(Cn1nnc(-c2ccccc2)n1)NCc1ccc2c(c1)OCO2 | 0.156 |
| C[C@@H]1NC(=O)c2cc([N+](=O)[O-])cc(F)c2NCCC[C@@H](C(N)=O)NC(=O)[C@H](CC(N)=O)NC1=O | -0.649 |
| Cc1ccc(NC(=S)NCCN2CCOCC2)cc1 | -0.206 |
| CCCCOC(=O)Nc1nccs1 | 16.3 (active) |
| COc1cc2c(cc1OC)CN(C(=O)c1cc(=O)c3ccccc3o1)CC2 | 3.91 (active) |
| CCOc1cc2[nH]c(=O)n(CCC(=O)NCc3ccc(OC)cc3)c(=O)c2cc1OCC | -0.216 |
| CC(=O)NC(Cc1ccc(F)cc1)C(=O)O (stereo not drawn) | -0.111 |
| CC(=O)Nc1ccc(NC(=O)CSCc2cnn(-c3ccccc3)c2-n2cccc2)cc1 | 0.28 |
| CCCCN1C(N)=NC[C@@H]1Cc1ccccc1 | -0.466 |
| COC(=O)Nc1c(C)n(C)n(-c2ccccc2)c1=O | 0.348 |
| N/C(=N\OC(=O)Nc1ccc(Cl)c(Cl)c1)c1ncc(C(F)(F)F)cc1Cl | 0.438 |
| COC(=O)CCCCCN1C(=O)NC(c2ccc(-c3ccccc3)cc2)C(C(=O)OCc2ccccc2)=C1C (stereo not drawn) | -5.33 (active) |
| Cc1ccc(/C=N/NC(=O)C2=NNC(c3ccccc3)(c3ccccc3)C2)c(O)c1 | -0.164 |
| CS(=O)(=O)c1ccc2nc(NC(=O)C3CCCCC3)sc2c1 | 2.38 |
| Cc1ccc(NC(=O)CN2CCc3ccccc3C2)cc1 | -0.0113 |
| CC(C)(C)n1nc(Cc2cccc3ccccc23)c(C#N)c1N | -0.00603 |
| CC1=C(C(=O)OCc2ccccc2)C(c2ccc(C(F)(F)F)cc2)NC(=O)N1CCCCCC(=O)O (stereo not drawn) | 0.765 |
| COc1ccc(N2CCN(C(=O)CCc3nc(-c4ccc(C)cc4)no3)CC2)cc1 | 0.227 |
| CCOC(=O)/C=C/CN(C(=O)OC(C)(C)C)S(=O)(=O)N1CC=CC1 | -1.8e-05 |
| CNC(=O)CN1C(=O)c2ccccc2S1(=O)=O | -0.143 |

| Compound | B-score |
| --- | --- |
| CCCOc1ccc(C2C(C(=O)c3ccc(C)o3)=C(O)C(=O)N2CCCn2ccnc2)cc1 (stereo not drawn) | 0.735 |
| Nc1nonc1-c1nc2ccccc2n1Cc1ccc(F)cc1 | -0.103 |
| CCO[C@H]1OC(C(=O)Nc2ccccc2)=C[C@@H](C2CC2)[C@@H]1CCCO | -0.987 |
| CCCc1nc2c(C)cc(-c3nc4ccccc4n3C)cc2n1Cc1ccc(-c2ccccc2C(=O)O)cc1 | 3.87 (active) |
| O=C(NCC1CC1)c1onc(CSc2ccccc2)c1C(=O)NCC1CC1 | 1.29 |
| Cc1ccc(S(=O)(=O)N2CCC(C(=O)NCC3CCCO3)CC2)cc1 (stereo not drawn) | -0.801 |
| CC1(OC(=O)CCc2ccccc2)C(=O)C=C2C=C(c3ccc(C#N)cc3)N(CCc3ccccn3)C=C2C1=O (stereo not drawn) | -1.62 |
| COC(=O)C1=C(C(=O)OC)[C@@H]2N(C)c3ccccc3[C@@]23C[C@@H](C(=O)OC)N(C(C)=O)C3=N1 | -0.544 |
| COC(C[C@@H](O)[C@H](C)[C@H](O)COCc1ccccc1)OC | -0.281 |
| COC(=O)c1ccc(NC(=O)C23CC4CC(C2)CC(n2cnc(Cl)n2)(C4)C3)cc1 | -1.17 |
| CCSc1nc2c(c(=O)[nH]1)C(c1cccnc1)C(C(=O)OC(C)C)=C(C)N2 (stereo not drawn) | 2.12 (active) |
| CCOC(=O)c1c(NC(=O)C(C)Sc2c[nH]c3ccccc23)sc2c1CCC2 (stereo not drawn) | -0.485 |
| C/C=C(\C)C(=O)NCCN1C2=NC[C@H](Cc3ccc(O)cc3)N2C[C@@H]1Cc1ccc(OC)cc1 | 1.04 |
| COc1ccccc1NC(=O)CSc1nnc(-c2ccoc2C)n1CCc1ccccc1 | 2.44 (active) |
| O=C(NCc1ccccc1)C1=C[C@@H](c2ccccc2)C[C@@H](OCCCCO)O1 | 0.736 |
| COc1ccc(F)cc1S(=O)(=O)Nc1ccc2c(c1)OCO2 | -0.037 |
| CCC(=O)Nc1cccc(C2=NOC3(C2)C[C@@H](C(N)=O)N(C(=O)c2cc([N+](=O)[O-])cc([N+](=O)[O-])c2C)C3)c1 (stereo partly drawn) | -0.0284 |
| CC(C)NC(=O)NCCCCCCS(C)=O (stereo not drawn) | 0.321 |
| O=S(=O)(c1cccc(S(=O)(=O)N2CCC(n3nnc4ccccc43)CC2)c1)N1CCCCC1 | 0.575 |
| CCOC(=O)c1cc(-c2nnc(-c3cc(OC)c(OC)c(OC)c3)o2)c(C)nc1C | 1.41 (active) |
| Cc1nc(-c2ccccc2)sc1C1(C)CC(c2cccnc2)=NO1 (stereo not drawn) | 0.641 |
| C=CCOC(=O)C1=C[C@H](c2ccc(Br)cc2)C[C@H](OCCCCO)O1 | -0.239 |
| O=C(COc1ccccc1)NCc1ccc2c(c1)OCO2 | -0.475 |
| Cc1cccc(NC(=O)c2sc3nc4c(c(-c5ccco5)c3c2N)CCC4)c1 | -8.82 (active) |
| COc1ccc(C2/C=C\CN(S(=O)(=O)c3cccs3)CC(=O)N2Cc2ccc(F)cc2)cc1 (stereo not drawn) | 0.769 |
| Cc1nnc(NC(=O)CCCOc2ccccc2)s1 | -9.48 (active) |
